Measurements from ChEMBL document CHEMBL3433997, “St. Jude Leishmania screening dataset” (2016).

Target: Hexose transporter 1 (Plasmodium falciparum) (UniProt O97467)
Assay: ST_JUDE_LEISH: Cytotoxicity at 2uM final concentration against transgenic Leishmania Mexicana promastigotes LmPfHT that are glucose transport deficient and complemented with the Plasmodium falciparum hexose transporter. Activity is measured by DNA content using SYBR green in vitro
Type: functional

First: Cc1ccc(-n2cc(CNCCCn3ccnc3)c(-c3cccc(C)c3)n2)cc1
Second: Cc1cccc2nc(-c3ccc(-c4ccc(NC(=O)c5cncn5C)cc4)s3)[nH]c12
The inhibition of the first is lower: 6.62% for the first, 9.8% for the second.

Going from `CCNS(=O)(=O)c1ccc(Oc2ccc([N+](=O)[O-])cc2)cc1` to `COc1cc(NC(=O)c2cccc([N+](=O)[O-])c2)cc(S(=O)(=O)c2ccc(Cl)cc2)c1`, the inhibition rises from -1.31% to -1.02%.

First: O=C(NCC1CCC(C(=O)NC2CCCc3ccccc32)CC1)c1ccc(O)c(-c2cccc([N+](=O)[O-])c2)c1 (stereo not given)
Second: Cc1ccccc1C1CCN(C2CCC(NC(=O)c3ccc4c(c3)-c3nocc3C(C)O4)CC2)CC1 (stereo not given)
The inhibition of the first is lower: 2.12% for the first, 4.08% for the second.

First: O=C(/C=C/c1ccc(Cl)c(Cl)c1)NCCCCCN1CCCN(C(=O)Nc2ccc(F)c(F)c2)CC1
Second: O=C(/C=C/c1ccc(Cl)c(Cl)c1)NCCCCCN1CCC(NC(=O)Nc2ccc(Br)cc2)CC1
The inhibition of the first is higher: 2.88% for the first, -0.06% for the second.

Going from `COc1ccccc1CCNc1nc(C)cc(N[C@@H](CC(C)C)C(=O)Nc2ccccc2)n1` to `Cc1cc(N[C@@H](CC(C)C)C(=O)NCc2cccc(F)c2)nc(NCCc2ccc(F)cc2)n1`, the inhibition rises from 6.02% to 7.16%.

First: N#Cc1ccnc(-c2ccc(CNC3CCN(CC4Cn5c(=O)ccc6ccc(F)c4c65)CC3)cc2)c1 (stereo not given)
Second: COc1ccc2nccc([C@@H](O)CN3CCC(NCCOc4cccc(F)c4F)CC3)c2c1
The inhibition of the first is higher: 8.44% for the first, 4.96% for the second.

First: CN(CCO)Cc1ccc(-c2ccc(NS(=O)(=O)c3cccc4cccnc34)cc2)cc1
Second: Cc1cccc2nc(-c3cccc(-c4ccc(NC(=O)Cc5c[nH]cn5)cc4)c3)[nH]c12
The inhibition of the first is higher: 81.8% for the first, -0.73% for the second.

First: COc1cccc(-c2csc(C(=O)NC3CCCCN(Cc4ccc(C(C)(C)C)cc4)C3)c2)c1 (stereo not given)
Second: CN(C)c1ccc(-c2csc(C(=O)NCC3CCN(Cc4ccc(C(C)(C)C)cc4)C3)c2)cc1 (stereo not given)
The inhibition of the first is higher: 7.61% for the first, -1.85% for the second.

Going from `COC(=O)c1cccc(CNCc2cccc(-c3cccc(-c4nc5cc(C(F)(F)F)ccc5[nH]4)c3)c2)c1` to `Clc1ccc(-c2nc3cc(-c4ccc5nc(-c6ccc(Cl)cc6)[nH]c5c4)ccc3[nH]2)cc1`, the inhibition rises from -2.35% to 12.2%.

Compared with `CCOc1ccc2[nH]c(C)cc(=NN=Cc3ccc(Cl)cc3)c2c1`, `COc1cccc(-c2ccc3ccnc(N)c3c2)c1` is higher in inhibition: 0.45% for the first, 4.24% for the second.

Compared with `Cc1c(C2CCN(CCCCNC(=O)c3ccc(-c4ccc(C#N)cc4)cc3)CC2)c2ccccc2n1CCO`, `C=CCn1cc(C2CCN(CCCCNC(=O)c3sc(-c4ccc(C(F)(F)F)cc4)nc3CO)CC2)c2cc(OC)ccc21` is higher in inhibition: 0.33% for the first, 3.91% for the second.

Going from `O=C(Nc1ccc(OC2CCN(Cc3ccccc3)C2)c(Cl)c1)c1cccs1` (stereo not given) to `O=C(Nc1cccc(-c2cccc(CN3CCCC3)c2)c1)c1ccc(Cl)cc1`, the inhibition rises from 1.06% to 1.32%.

Going from `COc1cccc(NC(=O)NC2CCN(c3ccnc(Nc4cc(OC)c(OC)c(OC)c4)n3)C2)c1` (stereo not given) to `O=C(Nc1ccccc1F)NC1CCN(c2ccnc(Nc3ccc(F)cc3)n2)CC1`, the inhibition rises from -1.6% to 2.19%.

Compared with `COc1cccc(COCC(O)CN(CCc2ccccn2)C(=O)c2ccccc2F)c1` (stereo not given), `N#Cc1ccc2[nH]cc(C(=O)CCCCCN(Cc3ccccc3)Cc3ccccc3)c2c1` is lower in inhibition: 2.79% for the first, -2.35% for the second.

Going from `CCCN1CCC=C(c2cccc(Nc3nccc(Nc4cc(OC)ccc4C)n3)c2)C1` to `O=C(NCCNc1ccnc(Nc2ccc(F)cc2)n1)Nc1ccc2c(c1)OCO2`, the inhibition falls from 11.9% to 0.82%.

Compared with `CCn1c(-c2nonc2N)nc2c(-c3cccc(NC(=O)Nc4cccc(Cl)c4)c3)ncc(OCCCN)c21`, `COc1cc(NC(=O)c2cccs2)c(OC)cc1NC(=O)Nc1cccc(Cl)c1` is lower in inhibition: 3.86% for the first, 3.25% for the second.

Compared with `Oc1ccc(CCNc2nc(NCc3ccccc3-c3ccc(C(F)(F)F)cc3)nc(NC3CCNCC3)n2)cc1`, `CCN1CCC(N(Cc2ccc(-c3ccc(C(F)(F)F)cc3)cc2)C(=O)Cn2c(SCc3cccc(F)c3F)cc(=O)c3ccccc32)C1` (stereo not given) is lower in inhibition: 0.48% for the first, -0.31% for the second.

First: Cc1cccc2nc(-c3ccc(-c4ccc(CN5CC(C)OC(C)C5)cc4)cc3)[nH]c12 (stereo not given)
Second: Cc1cc(N)nc2ccc(-c3cccc(CN)c3)cc12
The inhibition of the first is higher: 3.58% for the first, 0.76% for the second.

Compared with `N=C(N)c1nc2ccccc2s1`, `Cn1c(Cc2ccccc2)nnc1Sc1ccc(C#N)c([N+](=O)[O-])c1` is lower in inhibition: 1.89% for the first, 1.84% for the second.

Compared with `O=S(=O)(NCCN1CCCC1)c1ccc(-c2cccc(CNCCc3cccs3)c2)s1`, `O=C(CCn1cncn1)N1CCCC(c2[nH]c3ccccc3c2-c2ccncc2)C1` (stereo not given) is lower in inhibition: 2.28% for the first, -3.57% for the second.

Target: Glucose transporter (Leishmania mexicana) (UniProt O61059)
Assay: ST_JUDE_LEISH: Cytotoxicity at 2uM final concentration against transgenic Leishmania Mexicana promastigotes LmGT2 that are glucose transport deficient and complemented with the L. Mexicana glucose transporter 2. Activity is measured by DNA content using SYBR green in vitro
Type: functional

Compared with `Cc1ccc(-n2cc(CNCCCn3ccnc3)c(-c3cccc(C)c3)n2)cc1`, `Cc1cccc2nc(-c3ccc(-c4ccc(NC(=O)c5cncn5C)cc4)s3)[nH]c12` is higher in inhibition: 3.71% for the first, 7.26% for the second.

Compared with `CCNS(=O)(=O)c1ccc(Oc2ccc([N+](=O)[O-])cc2)cc1`, `COc1cc(NC(=O)c2cccc([N+](=O)[O-])c2)cc(S(=O)(=O)c2ccc(Cl)cc2)c1` is higher in inhibition: -1.68% for the first, 0.68% for the second.

First: O=C(NCC1CCC(C(=O)NC2CCCc3ccccc32)CC1)c1ccc(O)c(-c2cccc([N+](=O)[O-])c2)c1 (stereo not given)
Second: Cc1ccccc1C1CCN(C2CCC(NC(=O)c3ccc4c(c3)-c3nocc3C(C)O4)CC2)CC1 (stereo not given)
The inhibition of the first is lower: 2.39% for the first, 5.18% for the second.

Compared with `O=C(/C=C/c1ccc(Cl)c(Cl)c1)NCCCCCN1CCCN(C(=O)Nc2ccc(F)c(F)c2)CC1`, `O=C(/C=C/c1ccc(Cl)c(Cl)c1)NCCCCCN1CCC(NC(=O)Nc2ccc(Br)cc2)CC1` is lower in inhibition: 6.1% for the first, -0.46% for the second.

First: COc1ccccc1CCNc1nc(C)cc(N[C@@H](CC(C)C)C(=O)Nc2ccccc2)n1
Second: Cc1cc(N[C@@H](CC(C)C)C(=O)NCc2cccc(F)c2)nc(NCCc2ccc(F)cc2)n1
The inhibition of the first is lower: -0.58% for the first, 4.36% for the second.

First: N#Cc1ccnc(-c2ccc(CNC3CCN(CC4Cn5c(=O)ccc6ccc(F)c4c65)CC3)cc2)c1 (stereo not given)
Second: COc1ccc2nccc([C@@H](O)CN3CCC(NCCOc4cccc(F)c4F)CC3)c2c1
The inhibition of the first is higher: 4.88% for the first, -0.41% for the second.

First: CN(CCO)Cc1ccc(-c2ccc(NS(=O)(=O)c3cccc4cccnc34)cc2)cc1
Second: Cc1cccc2nc(-c3cccc(-c4ccc(NC(=O)Cc5c[nH]cn5)cc4)c3)[nH]c12
The inhibition of the first is higher: 80.8% for the first, -0.58% for the second.

Compared with `COc1cccc(-c2csc(C(=O)NC3CCCCN(Cc4ccc(C(C)(C)C)cc4)C3)c2)c1` (stereo not given), `CN(C)c1ccc(-c2csc(C(=O)NCC3CCN(Cc4ccc(C(C)(C)C)cc4)C3)c2)cc1` (stereo not given) is lower in inhibition: 5.14% for the first, -1.57% for the second.

Compared with `COC(=O)c1cccc(CNCc2cccc(-c3cccc(-c4nc5cc(C(F)(F)F)ccc5[nH]4)c3)c2)c1`, `Clc1ccc(-c2nc3cc(-c4ccc5nc(-c6ccc(Cl)cc6)[nH]c5c4)ccc3[nH]2)cc1` is higher in inhibition: -2.5% for the first, 8.04% for the second.

Compared with `CCOc1ccc2[nH]c(C)cc(=NN=Cc3ccc(Cl)cc3)c2c1`, `COc1cccc(-c2ccc3ccnc(N)c3c2)c1` is higher in inhibition: -1.27% for the first, 2.03% for the second.

Going from `Cc1c(C2CCN(CCCCNC(=O)c3ccc(-c4ccc(C#N)cc4)cc3)CC2)c2ccccc2n1CCO` to `C=CCn1cc(C2CCN(CCCCNC(=O)c3sc(-c4ccc(C(F)(F)F)cc4)nc3CO)CC2)c2cc(OC)ccc21`, the inhibition rises from 3.72% to 4.35%.

Going from `O=C(Nc1ccc(OC2CCN(Cc3ccccc3)C2)c(Cl)c1)c1cccs1` (stereo not given) to `O=C(Nc1cccc(-c2cccc(CN3CCCC3)c2)c1)c1ccc(Cl)cc1`, the inhibition rises from 1.66% to 3.94%.

Compared with `COc1cccc(NC(=O)NC2CCN(c3ccnc(Nc4cc(OC)c(OC)c(OC)c4)n3)C2)c1` (stereo not given), `O=C(Nc1ccccc1F)NC1CCN(c2ccnc(Nc3ccc(F)cc3)n2)CC1` is lower in inhibition: 5.86% for the first, 0.02% for the second.

Compared with `COc1cccc(COCC(O)CN(CCc2ccccn2)C(=O)c2ccccc2F)c1` (stereo not given), `N#Cc1ccc2[nH]cc(C(=O)CCCCCN(Cc3ccccc3)Cc3ccccc3)c2c1` is lower in inhibition: 2.65% for the first, -0.24% for the second.

Going from `CCCN1CCC=C(c2cccc(Nc3nccc(Nc4cc(OC)ccc4C)n3)c2)C1` to `O=C(NCCNc1ccnc(Nc2ccc(F)cc2)n1)Nc1ccc2c(c1)OCO2`, the inhibition falls from 10% to 0.6%.

Going from `CCn1c(-c2nonc2N)nc2c(-c3cccc(NC(=O)Nc4cccc(Cl)c4)c3)ncc(OCCCN)c21` to `COc1cc(NC(=O)c2cccs2)c(OC)cc1NC(=O)Nc1cccc(Cl)c1`, the inhibition falls from 2.75% to 2.28%.

Compared with `Oc1ccc(CCNc2nc(NCc3ccccc3-c3ccc(C(F)(F)F)cc3)nc(NC3CCNCC3)n2)cc1`, `CCN1CCC(N(Cc2ccc(-c3ccc(C(F)(F)F)cc3)cc2)C(=O)Cn2c(SCc3cccc(F)c3F)cc(=O)c3ccccc32)C1` (stereo not given) is lower in inhibition: 0.66% for the first, -0.18% for the second.

First: Cc1cccc2nc(-c3ccc(-c4ccc(CN5CC(C)OC(C)C5)cc4)cc3)[nH]c12 (stereo not given)
Second: Cc1cc(N)nc2ccc(-c3cccc(CN)c3)cc12
The inhibition of the first is higher: 0.01% for the first, -2.14% for the second.

Going from `N=C(N)c1nc2ccccc2s1` to `Cn1c(Cc2ccccc2)nnc1Sc1ccc(C#N)c([N+](=O)[O-])c1`, the inhibition falls from 2.04% to -3.07%.

Going from `O=S(=O)(NCCN1CCCC1)c1ccc(-c2cccc(CNCCc3cccs3)c2)s1` to `O=C(CCn1cncn1)N1CCCC(c2[nH]c3ccccc3c2-c2ccncc2)C1` (stereo not given), the inhibition falls from 3.42% to 1.39%.
